Experiments:
Assay in all cases: PBM binding z-score (relative to random genomic background probes); higher = stronger binding; sequences stand for … in GC…GCGATTGACAGCGTAGAATGAAGG
[1] = system: PPARg:RXRa DBDmut IVT, anti-RXR (DBD mutation: RXRa K156A/R161A, NR concentration 270 nM, RXRa partner concentration 90 nM)
Outline: (§1)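 Random background probes are the reference for binding z-scores. These scores derive from regression-normalized fluorescence on custom Agilent 4×180K protein-binding microarrays incubated 1 h with ligand-free nuclear receptor dimers. Binding was detected with antibodies against each partner (one per run).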

[2] = system: PPARg:RXRa IVT, anti-PPARg (NR concentration 270 nM, RXRa partner concentration 90 nM)
Outline: as §1

[3] = system: PPARg DBDmut:RXRa IVT, anti-PPARg (DBD mutation: PPARg1 K132A/R137A, NR concentration 270 nM, RXRa partner concentration 90 nM)
Outline: as §1

[4] = system: PPARg DBDmut IVT, anti-PPARg (DBD mutation: PPARg1 K132A/R137A, NR concentration 270 nM)
Outline: as §1

[5] = system: PPARg homodimer (NR concentration 180 nM)
Outline: as §1

[6] = system: PXR:RXRa (NR concentration 270 nM, RXRa partner concentration 90 nM)
Outline: as §1

[7] = system: PXR homodimer (NR concentration 270 nM)
Outline: as §1

[8] = system: RARa:RXR (NR concentration 270 nM, RXRa partner concentration 90 nM)
Outline: as §1

[9] = system: RARa homodimer (NR concentration 270 nM)
Outline: as §1

[10] = system: RARb:RXRa (NR concentration 270 nM, RXRa partner concentration 90 nM)
Outline: as §1

Row | Sequence | PBM binding z-score [1] | PBM binding z-score [2] | PBM binding z-score [3] | PBM binding z-score [4] | PBM binding z-score [5] | PBM binding z-score [6] | PBM binding z-score [7] | PBM binding z-score [8] | PBM binding z-score [9] | PBM binding z-score [10]
1 | AGAACGAGGGCACGCTGAGTTGATACCAGAGTAG | 4.16 | 3.75 | 0.259 | -0.00374 | 0.189 | 1.25 | 0.342 | 0.748 | -0.804 | 2.36
2 | TCAGACAGGTGAAGGGAACTCAGGTACGCAGTCG | 2.87 | 0.387 | -0.0761 | -0.559 | 0.811 | 0.733 | 0.499 | 0.697 | 0.593 | 1.04
3 | CCTATTAGTTGACCATAAGGGCAACCAAAGCTCG | 0.357 | 0.63 | 0.3 | 0.552 | 1.72 | 1.18 | 1 | 1.47 | 2.44 | 1.62
4 | TCATATAGGTAATACAGATGAAAGTCGGCATCTA | 3.53 | 2.32 | 1.22 | 1.05 | 0.725 | 0.46 | 0.387 | 0.646 | 1.28 | 0.19
5 | TCTAGTTGGTCACGGAGGTCACTCACGACGGGTA | 2.58 | 3.97 | 0.646 | 0.986 | 2.5 | 3.9 | 1.36 | 3.6 | 1.05 | 3.47
6 | GCTCGGAGAACAAGGTCAGAGCTTTGTCCGTAGA | 0.447 | 0.471 | -0.968 | -1.78 | 0.759 | 1.73 | -0.538 | 1.79 | -0.831 | 2.86
7 | CGTACTAGGTCATTGACAGGACAGTGAATAGTAA | 7.67 | 7.54 | 3.72 | 3.85 | 3.05 | 1.64 | 0.269 | 2.54 | 0.282 | 3.67
8 | TAGCCTAGGTCCTTGGGCCAGTATAGTACGCATC | -1 | -0.913 | -2.61 | -1.34 | -2.22 | -1.19 | -1.2 | -1.44 | -2.43 | -0.495
9 | GGAACGAGGCCAAGTTGATAGCAGAGTTTGATGG | 1.98 | 0.981 | -1.22 | -0.68 | -0.613 | -0.452 | 0.241 | -0.778 | -0.416 | 1.36
10 | TTACCAAGGTGAAGCTCGTTGATCCCTCTGTAGA | 1.63 | 2.34 | -0.257 | -0.63 | -0.515 | -0.27 | -0.88 | 0.172 | -0.72 | 1.29
11 | TGAATGAGGTTAAAGATCAGGAAACGTGGCGTCG | 2.17 | 3.35 | 0.769 | 0.42 | 1.22 | 2.17 | -0.325 | 3.49 | -0.294 | 1.94
12 | ACTAGTTGGTCAGCTGAGGTCACTCACAATTCGG | 1.45 | 2.35 | 0.323 | 0.891 | 1.61 | 4.97 | 1.53 | 3.69 | 0.562 | 3.34
13 | TCGAGTAGGTTAGTCGGGGCATTCGGCCAACATA | 1.74 | 2.04 | -1.62 | -1.17 | 0.0341 | 0.113 | 0.177 | 0.065 | -0.901 | 0.58
14 | GGAACCAGGGCATTCGAGTTGATAGCATGGCGAT | 3.39 | 2.91 | -0.295 | 0.956 | 1.01 | 2.12 | 0.865 | 0.882 | 0.0816 | 1.72
15 | AATACAGGTTCATCGTAGGCCAGAGTACGCACAG | 0.0837 | 0.966 | 1.55 | 1.09 | 0.907 | 3.55 | 1.4 | 2.46 | 0.533 | 1.8
16 | CCGACTGGGGCAAAGATTACCATACTCAGTACGA | 4.42 | 3.1 | -0.00287 | -0.543 | 0.462 | -0.644 | -0.342 | -0.848 | -0.293 | 0.284
17 | TCTGCTAGGTCAGTTGGTCAGATAACGAGCTGCC | 2.68 | 3.15 | 0.782 | 0.323 | 0.482 | 0.274 | -0.646 | 0.69 | -0.432 | 3.36
18 | CTTATTAGTTGACCATAAGGGCAACCGAAGCTCG | 0.601 | 0.869 | 1.18 | 1.03 | 0.708 | 0.686 | 0.516 | 0.781 | 1.3 | 1.72
19 | ATATGTAGGTTAACGGGTCATTCAGTTTGCGCAT | 8.01 | 7.92 | 2.68 | 1.82 | 2.04 | 3.26 | 3.42 | 3.42 | 1.02 | 2.54

From the supplement of paper PMC6555819
